CYP2C19 inhib: blockers of cytochrome P450 2C19 activity – biochemical, luminescence, ADME assay, primary screen; P33261; 96,000 tested, 21% active; CYP2C19 Supersomes, luciferin-H EGE luminescence, 30 min; inhibition, % at 5 µM; AID 778, 2007;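 active = CYP2C19 inhibition above a set limit at 5 µM in the primary screen, cut at about 50% in these data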
PostGolgi yeast: phenotypic screen on post-Golgi transport, primary screen; post-Golgi transport phenotypic cell assay; inhibition, % at 10 µM; 98,000 tested, 0.9% active; AID 739, 2007;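 note: yeast cells grown in 1536-well plates; yeast grown about 18 h at 30C before absorbance read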
CYP2C19 activ: human CYP2C19 activators, primary screen, biochemical, luminescence; Cytochrome P450 2C19 (Homo sapiens), P33261; recombinant CYP2C19, luciferin-H EGE luminescence; hits give high values; 0 = fully inhibited enzyme, 1 = untreated enzyme; activation factor at 5 µM; 96,000 tested, under 10 active; AID 1025, 2008;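 active = activation factor of at least 2 at 5 µM in the primary screen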
PostGolgi ctrl: growth inhibition of yeast control strain, primary screen, counter-screen for post-Golgi transport modulator project; efflux-deficient yeast background strain, growth absorbance A615, 16 h; 98,000 tested, 5% active; inhibition, % at 10 µM
CYP2C9 act: human CYP2C9 activators, primary screen, biochemical, luminescence; 96,000 tested, 1.4% active; activation factor at 5 µM; Cytochrome P450 2C9 (Homo sapiens), P11712; AID 1024, 2008; recombinant CYP2C9, luciferin-H conversion; hits give high values; factor 1 = untreated enzyme, 0 = blocked;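 active = activation factor of 2 or more for CYP2C9 at a 5 µM dose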
Target sequence (P11712 whole entry, looked up): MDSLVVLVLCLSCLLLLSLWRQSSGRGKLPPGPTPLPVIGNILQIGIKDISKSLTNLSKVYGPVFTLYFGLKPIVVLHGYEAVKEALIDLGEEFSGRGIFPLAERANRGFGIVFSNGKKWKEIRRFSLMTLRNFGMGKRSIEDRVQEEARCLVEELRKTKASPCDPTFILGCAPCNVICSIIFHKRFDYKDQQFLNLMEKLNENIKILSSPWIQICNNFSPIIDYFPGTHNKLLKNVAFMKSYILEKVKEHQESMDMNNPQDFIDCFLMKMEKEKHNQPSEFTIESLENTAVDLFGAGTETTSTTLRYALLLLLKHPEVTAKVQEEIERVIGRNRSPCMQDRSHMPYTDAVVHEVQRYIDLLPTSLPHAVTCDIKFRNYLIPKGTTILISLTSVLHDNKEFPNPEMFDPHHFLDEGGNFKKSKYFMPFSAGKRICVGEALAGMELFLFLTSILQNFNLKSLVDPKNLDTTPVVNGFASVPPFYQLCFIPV
CYP2C9 inhib: blockers of cytochrome P450 2C9 activity – biochemical, luminescence, ADME assay, primary screen | 96,000 tested, 20% active | inhibition, % at 5 µM | AID 777, 2007 | CYP2C9 Supersomes, luciferin-H conversion;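 active = blocking of liver enzyme CYP2C9 beyond about 50% at 5 µM, limit read from the data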
Numbers stand for hits; i = inactive; nt = no result given. Shown are actives, neighbours in structure and some others; about 32% of the full set was active somewhere. Cut-off read from the data, not from the text of the source, unless noted: active = inhibition above about 30%; inactive = the rest.

SMILES	CYP2C19 inhib	PostGolgi yeast	CYP2C19 activ	PostGolgi ctrl	CYP2C9 act	CYP2C9 inhib
COCCCn1c(N)c(C(=O)OC(C)COC)c2nc3ccccc3nc21 (stereo not drawn)	i	i	i	i	i	58.6
NCC1(c2ccc3c(c2)OCCO3)CCCC1	i	i	i	i	i	i
CN1CCc2nc3sc(C#N)c(N)c3c(-c3cccs3)c2C1	i	i	i	i	i	56.0
CN1C(=O)C(=Cc2ccc(N3CCCCCC3)o2)C(=O)N(C)C1=S	59.2	i	i	i	i	i
O=c1c2ccccc2nc(-c2cccs2)n1-c1cnccn1	i	i	i	i	i	i
O=C(Nc1ccc(Cl)cc1C(=O)c1ccccc1)c1ccc(Br)o1	i	i	i	i	i	i
CN(C)C(Cc1ccccc1)C(=O)c1ccc(-c2ccccc2)cc1 (stereo not drawn)	i	i	i	i	i	74.5
CCCCn1c(O)c(C(CC)=NCCN2CCOCC2)c(=O)[nH]c1=O	i	i	i	i	i	63.8
C(#CCN1CCOCC1)COCC#Cc1ccccc1	59.8	i	i	i	i	i
CCCC(=O)c1c(O)[nH]c(=O)[nH]c1=O	i	i	i	i	i	i
Nc1c(C(=O)OCc2ccccc2)c2nc3ccccc3nc2n1Cc1cccs1	i	i	i	i	i	i
CC1SC2(CN3CCC2CC3)NC1=O (stereo not drawn)	i	i	i	i	i	i
Cc1nn(-c2ccccc2)c2c1C(c1ccc3c(c1)OCO3)SCC(=O)N2 (stereo not drawn)	90.4	i	i	i	i	90.0
CN(C)c1ccc(P(=S)(N(C)C)N(C)C)cc1	95.4	i	i	i	i	i
CCC(C)OC(=O)c1c(N)n(Cc2cccs2)c2nc3ccccc3nc12 (stereo not drawn)	i	i	i	50.1	i	i
Cc1ccc(-n2c(-c3cccs3)nc3ccccc3c2=O)cc1	i	i	i	i	i	57.9
CCCCCn1c(=O)c(C(=O)NCc2ccncc2)c(O)c2ccccc21	70.8	i	i	i	i	73.6
Cc1nn(C2CCOC(C)(C)C2)c2c1C(c1ccc3c(c1)OCO3)SCC(=O)N2 (stereo not drawn)	i	i	i	i	i	i
Cn1c(O)c(C=NCc2ccco2)c(=O)n(C)c1=O	52.3	i	i	i	i	i
O=C1N(CN2CCOCC2)c2ccccc2C1(O)c1c[nH]c2ccccc12 (stereo not drawn)	i	i	i	i	i	i
CCCCn1c(O)c(C(CC)=NCc2ccc(F)cc2)c(=O)[nH]c1=O	i	i	i	31.0	i	71.4
CC1CCCC(NC(=O)COC(=O)Cc2ccccc2)C1C (stereo not drawn)	i	i	i	i	i	i
CCOc1cc2[nH]c(=S)n(CCCC(=O)N3CCC4(CC3)OCCO4)c(=O)c2cc1OCC	52.0	i	i	39.4	i	55.2
Cc1ccc(C(=O)C2(C)N(O)C(C)C(c3cccs3)=[N+]2[O-])cc1 (stereo not drawn)	i	i	i	i	i	56.0
CCCCOCCCn1c(N)c(C(=O)OC(C)COC)c2nc3ccccc3nc21 (stereo not drawn)	nt	i	nt	i	nt	nt
SMILES	CYP2C19 inhib	PostGolgi yeast	CYP2C19 activ	PostGolgi ctrl	CYP2C9 act	CYP2C9 inhib
CCCCCn1c(=O)c(C(=O)Nc2ccncc2)c(O)c2ccccc21	i	nt	i	nt	i	i
Cc1ccc(CN2C(=O)NC(=O)C3(Cc4c(nc5ccccn5c4=O)N4CCCCCC43)C2=O)cc1 (stereo not drawn)	i	i	i	i	i	i
CCC(=O)Nc1cc(C(=O)N2CCC3(CC2)OCCO3)ccc1S(=O)(=O)c1ccc(C)cc1	i	i	i	i	i	i
CC(C)(C)P(=O)(c1ccncc1)N1CCCC1 (stereo not drawn)	i	i	i	i	i	i
Cc1ccnc(-n2c(-c3ccccc3)nc3ccccc3c2=O)c1	i	i	i	33.8	i	i
Cc1ccccc1CS(=O)(=O)Cc1ccc(C(=O)N2CCC3(CC2)OCCO3)o1	i	i	i	i	i	i
O=C(COc1ccc(Cl)cc1)N1CCN(C/C=C/c2ccccc2)CC1	i	i	i	i	i	i
CCN(CC)P(=O)(NC(=O)C(Cl)(Cl)Cl)N(CC)CC.[Cl-].[Cl-].[Cl-].[Nd+3]	i	i	i	i	i	90.3
CCOP(=O)(OCC)C(NC(C)=O)C(Cl)(Cl)Cl (stereo not drawn)	i	i	i	i	i	i
Cc1cc(C=C2C(=O)N(C)C(=S)N(C)C2=O)c(C)n1C1CCCC1	i	i	i	i	i	i
O=C(CCCOc1ccc(Cl)cc1Cl)N1CCC2(CC1)OCCO2	74.0	i	i	i	i	i
O=C(CCCC1=NS(=O)(=O)c2ccccc2N1)N1CCC2(CC1)OCCO2	i	i	i	i	i	i
O=c1[nH]c(CN2CC=C(c3ccccc3)CC2)nc2cc(C(F)(F)F)ccc12	i	i	i	i	i	79.4
Cn1c(O)c(C(c2ccccn2)c2c(O)n(C)c(=S)[nH]c2=O)c(=O)[nH]c1=S	i	i	i	i	nt	nt
Cc1ccc2c(c1)C1CN(C)CCC1N2C(=O)COc1ccc(S(=O)(=O)N2CCOCC2)cc1 (stereo not drawn)	i	i	i	i	i	i
CCCCn1c(O)c(C(C)=NCCN2CCOCC2)c(=O)[nH]c1=O	i	i	i	i	i	i
CCC(C)NC(=O)c1c(N)n(CCCOC)c2nc3ccccc3nc12 (stereo not drawn)	68.9	i	i	i	i	87.5
COc1ccc(C(=O)C(Cc2ccccc2)N(C)C)cc1 (stereo not drawn)	i	i	i	i	i	i
CN(C)P(=NC(=S)c1cccn1C)(N(C)C)N(C)C	i	i	i	i	i	i
O=C(COC(=O)Cc1ccccc1)Nc1ncc(Cl)cc1Cl	57.7	i	i	i	i	i
Cn1c[n+](C)cc1C(O)c1ccccc1 (stereo not drawn)	i	i	i	i	i	i
CCCCn1c(O)c(C(CC)=NCCc2ccccc2)c(=O)[nH]c1=O	i	i	i	54.9	i	77.9
O=c1[nH]c(=O)n(Cc2ccccc2)c(O)c1C=Nc1ccc(CN2CCOCC2)cc1	i	i	i	i	i	i
COc1cc(C2SCC(=O)Nc3c2c(C)nn3-c2ccccc2)cc(OC)c1OC (stereo not drawn)	79.3	i	i	i	i	69.1
COC(=O)C(O)(c1ccc2c(c1)CCCN2)C(F)(F)F (stereo not drawn)	i	i	i	i	i	i
CN(CC1COc2ccccc2O1)c1nc(-c2cccnc2)nc2ccccc12 (stereo not drawn)	nt	i	nt	69.6	nt	nt

From PubChem
